Experimental data as given in PubChem BioAssay (NCI).
This is part of a sample that, as a whole, favours compounds with a hit. Of some 83,000 tested, about 20% had one in any assay.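 Results are percent growth after 48 hours of single-concentration exposure. 100 means growth as in untreated cells, lower positive values show inhibition; negative values down to -100 show cell death.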 Calls of active or inactive are those of the source. Rule for the calls: active = growth percent below 10; inactive = the rest.

What follows are molecules tested on LOX IMVI melanoma (assay: NCI-60 one-dose screen, 48 h (100 = growth as untreated, 0 = no growth, -100 = all killed)). Conditions: 10 µM unless noted.

Structure (SMILES)	growth
Cc1ccc(-c2csc(NC(=O)CN3CCN(c4cc5c(cc4F)c(=O)c(C(=O)O)cn5C4CC4)CC3)n2)cc1	0.737% (active)
CCOC(=O)c1c(C)c2c(n1C)CSc1cc(C(=O)c3ccccc3)c(=O)[nH]c1-2	91.1% [100 µM] (inactive)
CC(=O)N(N=Nc1ccccc1)c1cccc2ccccc12	76.5% (inactive)
Cc1ccc(-c2nc(/C=C3/C(=O)Nc4ccccc43)c3ccccn23)cc1	77.1% (inactive)
CC(C)c1ccc(NC(=O)Nc2ccc(NC(=O)CCCC(=O)NOCc3ccccc3)cc2)cc1	82.2% (inactive)
C=C(C)[C@@H]1CC[C@]2(C(=O)OC)CC[C@]3(C)[C@H](CC[C@@H]4[C@@]5(C)C/C(=C/NC(N)=S)C(=O)C(C)(C)[C@@H]5CC[C@]43C)[C@@H]12	90.2% (inactive)
COc1ccc(/C=C2\COc3ccc(O)c(O)c3C2=O)cc1	-63.9% (active)
Clc1ccc(CNc2c3ccccc3nc3ccccc23)cc1	23% (inactive)
O=C(Nc1ncc(Cc2ccc(Cl)c(C(F)(F)F)c2)s1)c1ccc2nnsc2c1	29.3% (inactive)
C/C(=C(/c1ccc(Cl)cc1)c1ccc(OCCN2CCCC2)cc1)c1ccc(Cl)cc1	78% (inactive)
CC(C)CCNC(=O)Cn1cccc(NC(=O)OCc2ccccc2)c1=O	89.8% (inactive)
Cc1nc2sc(C(=O)Nc3ccccc3)c(N)c2cc1C(=O)c1ccccc1	50% (inactive)
COC(=O)c1c2c(c(C)[n+]([O-])c1C)C(=O)C(NCc1ccc(Cl)cc1)=CC2=O	45.8% (inactive)
CCOC(=O)c1cn2ncnc(Oc3ccc(NC(=O)NC4CCCCC4)c(Cl)c3)c2c1C	54.9% (inactive)
CS(=O)(=O)c1cccc(-c2c(-c3cccc(OS(N)(=O)=O)c3)nc3sccn23)c1	95.6% (inactive)
O=C(NNc1nccc(Nc2ccc(S(=O)(=O)Nc3ccncc3)cc2)n1)c1ccccc1	-40.5% (active)
C[C@]12CC[C@@H]3c4ccc(O)c([N+](=O)[O-])c4CC[C@H]3[C@@H]1CCC2=O	90.7% (inactive)
O=C(c1ccc(-c2nc(CSc3nc4ccccc4s3)no2)cc1)N1CCSCC1	55.2% (inactive)
CCS/C(Nc1ccccc1)=C(\C#N)C(=O)N/N=C/c1ccc(Cl)cc1Cl	34.4% (inactive)
c1ccc(C2=NN[C@H](c3cn(-c4ccccc4)nc3-c3ccccc3)C2)cc1	24.4% (inactive)

Structure (SMILES)	growth
COc1cc(/C=C\c2cc(/C=C\c3ccc(O)c(OC)c3)n(C(=O)COc3ccc(Cl)cc3Cl)n2)ccc1O	3.79% (active)
Cc1ccccc1NC(=O)c1sc2nc(C)c(C(=O)/C=C/c3ccccc3)cc2c1N	-85.9% (active)
CC(C)n1cnc2c(=S)nc[nH]c21	93.7% (inactive)
CCOC(=O)/C=C1\S/C(=N\Nc2cc(=O)[nH]c3ccc(Cl)cc23)N(c2ccccc2)C1=O	84.4% (inactive)
COc1cc(-c2cc(-c3ccc(N(C)C)cc3)nc(N3CCC(O)CC3)c2C#N)cc(OC)c1OC	-0.767% (active)
CN1C(=O)/C(=C/c2ccc(C(=O)Nc3ncc(Cc4ccc(Cl)cc4)s3)cc2)SC1=S	18% (inactive)
O=C1c2c(c3c4ccccc4[nH]c3c3ccc4ccccc4c23)C(=O)N1CCN1CCCCC1	30.2% (inactive)
O=c1oc2c(cnc3ccccc32)cc1-c1ccsc1	99.3% (inactive)
Cc1cccc2c1NC(=O)C2(c1ccc(O)cc1)c1ccc(O)cc1	59.2% (inactive)
CC(=O)OCc1nc(C#N)c(N(C)C)o1	99.2% (inactive)
CCN(CC)CCCN1C(=O)c2c(c(C)c3c(oc4cc(O)ccc43)c2C)C1=O	-93.5% (active)
CCOC(=O)c1c(C)nc2c(c1N)CC(=O)N2Cc1cc(F)cc(Cl)c1	96.5% (inactive)
COc1ccc2nc(NC(=O)CSc3nnc4n3S(=O)(=O)c3ccccc3N4C)sc2c1	92% (inactive)
CCOP(=O)(OCC)c1nc(-c2ccccc2)oc1NCc1cccnc1	103% (inactive)
C#CCn1cnc2c(Nc3cccc(NC(=O)C=C)c3)ncnc21	100% (inactive)
O=C(COc1ccc(-c2nc3ccccc3[nH]2)cc1)N=Nc1c(O)[nH]c2ccc(Cl)cc12	60.7% (inactive)
c1cc2[nH]ncc2cc1-c1nc2ccc3[nH]ncc3c2c2c1CCCC2	16.2% (inactive)
CCn1c(=S)[nH]c2c(=O)n(C)c(=O)n(C)c21	98.8% (inactive)
C=CCn1c(SCC(=O)Nc2ccc(C(=O)/C=C/c3cc4cc(OC)ccc4nc3Cl)cc2)nnc1-c1ccc(Br)cc1	82.6% (inactive)
O=C1c2cccc3cccc(c23)C(=O)N1N1C(=O)c2cccc3c(N4CCOCC4)ccc(c23)C1=O	90.2% (inactive)

What follows are molecules tested on SK-MEL-28 melanoma in the same assay as above. Conditions: 10 µM unless noted.

Structure (SMILES)	growth
Cc1ccc(-c2csc(NC(=O)CN3CCN(c4cc5c(cc4F)c(=O)c(C(=O)O)cn5C4CC4)CC3)n2)cc1	41% (inactive)
CCOC(=O)c1c(C)c2c(n1C)CSc1cc(C(=O)c3ccccc3)c(=O)[nH]c1-2	105% [100 µM] (inactive)
CC(=O)N(N=Nc1ccccc1)c1cccc2ccccc12	100% (inactive)
Cc1ccc(-c2nc(/C=C3/C(=O)Nc4ccccc43)c3ccccn23)cc1	133% (inactive)
CC(C)c1ccc(NC(=O)Nc2ccc(NC(=O)CCCC(=O)NOCc3ccccc3)cc2)cc1	94.4% (inactive)
C=C(C)[C@@H]1CC[C@]2(C(=O)OC)CC[C@]3(C)[C@H](CC[C@@H]4[C@@]5(C)C/C(=C/NC(N)=S)C(=O)C(C)(C)[C@@H]5CC[C@]43C)[C@@H]12	98.9% (inactive)
COc1ccc(/C=C2\COc3ccc(O)c(O)c3C2=O)cc1	57.4% (inactive)
Clc1ccc(CNc2c3ccccc3nc3ccccc23)cc1	80.3% (inactive)
O=C(Nc1ncc(Cc2ccc(Cl)c(C(F)(F)F)c2)s1)c1ccc2nnsc2c1	54.7% (inactive)
C/C(=C(/c1ccc(Cl)cc1)c1ccc(OCCN2CCCC2)cc1)c1ccc(Cl)cc1	92.8% (inactive)
CC(C)CCNC(=O)Cn1cccc(NC(=O)OCc2ccccc2)c1=O	98.8% (inactive)
Cc1nc2sc(C(=O)Nc3ccccc3)c(N)c2cc1C(=O)c1ccccc1	46.8% (inactive)
COC(=O)c1c2c(c(C)[n+]([O-])c1C)C(=O)C(NCc1ccc(Cl)cc1)=CC2=O	95.7% (inactive)
CCOC(=O)c1cn2ncnc(Oc3ccc(NC(=O)NC4CCCCC4)c(Cl)c3)c2c1C	93.9% (inactive)
CS(=O)(=O)c1cccc(-c2c(-c3cccc(OS(N)(=O)=O)c3)nc3sccn23)c1	112% (inactive)
O=C(NNc1nccc(Nc2ccc(S(=O)(=O)Nc3ccncc3)cc2)n1)c1ccccc1	106% (inactive)
C[C@]12CC[C@@H]3c4ccc(O)c([N+](=O)[O-])c4CC[C@H]3[C@@H]1CCC2=O	115% (inactive)
O=C(c1ccc(-c2nc(CSc3nc4ccccc4s3)no2)cc1)N1CCSCC1	96.6% (inactive)
CCS/C(Nc1ccccc1)=C(\C#N)C(=O)N/N=C/c1ccc(Cl)cc1Cl	60.5% (inactive)
c1ccc(C2=NN[C@H](c3cn(-c4ccccc4)nc3-c3ccccc3)C2)cc1	50.2% (inactive)

Structure (SMILES)	growth
COc1cc(/C=C\c2cc(/C=C\c3ccc(O)c(OC)c3)n(C(=O)COc3ccc(Cl)cc3Cl)n2)ccc1O	26.6% (inactive)
Cc1ccccc1NC(=O)c1sc2nc(C)c(C(=O)/C=C/c3ccccc3)cc2c1N	42% (inactive)
CC(C)n1cnc2c(=S)nc[nH]c21	131% (inactive)
CCOC(=O)/C=C1\S/C(=N\Nc2cc(=O)[nH]c3ccc(Cl)cc23)N(c2ccccc2)C1=O	101% (inactive)
COc1cc(-c2cc(-c3ccc(N(C)C)cc3)nc(N3CCC(O)CC3)c2C#N)cc(OC)c1OC	-28.7% (active)
CN1C(=O)/C(=C/c2ccc(C(=O)Nc3ncc(Cc4ccc(Cl)cc4)s3)cc2)SC1=S	60.2% (inactive)
O=C1c2c(c3c4ccccc4[nH]c3c3ccc4ccccc4c23)C(=O)N1CCN1CCCCC1	98.1% (inactive)
O=c1oc2c(cnc3ccccc32)cc1-c1ccsc1	106% (inactive)
Cc1cccc2c1NC(=O)C2(c1ccc(O)cc1)c1ccc(O)cc1	106% (inactive)
CC(=O)OCc1nc(C#N)c(N(C)C)o1	109% (inactive)
CCN(CC)CCCN1C(=O)c2c(c(C)c3c(oc4cc(O)ccc43)c2C)C1=O	-85.1% (active)
CCOC(=O)c1c(C)nc2c(c1N)CC(=O)N2Cc1cc(F)cc(Cl)c1	105% (inactive)
COc1ccc2nc(NC(=O)CSc3nnc4n3S(=O)(=O)c3ccccc3N4C)sc2c1	117% (inactive)
CCOP(=O)(OCC)c1nc(-c2ccccc2)oc1NCc1cccnc1	113% (inactive)
C#CCn1cnc2c(Nc3cccc(NC(=O)C=C)c3)ncnc21	87.6% (inactive)
O=C(COc1ccc(-c2nc3ccccc3[nH]2)cc1)N=Nc1c(O)[nH]c2ccc(Cl)cc12	108% (inactive)
c1cc2[nH]ncc2cc1-c1nc2ccc3[nH]ncc3c2c2c1CCCC2	-0.43% (active)
CCn1c(=S)[nH]c2c(=O)n(C)c(=O)n(C)c21	109% (inactive)
C=CCn1c(SCC(=O)Nc2ccc(C(=O)/C=C/c3cc4cc(OC)ccc4nc3Cl)cc2)nnc1-c1ccc(Br)cc1	99.9% (inactive)
O=C1c2cccc3cccc(c23)C(=O)N1N1C(=O)c2cccc3c(N4CCOCC4)ccc(c23)C1=O	102% (inactive)
